Values joined by “and” are separate entries in the source; they are usually repeats but may differ in a detail not shown here. Equal values may be shown once. About 83,000 compounds went through this panel and 20% of them were active in at least one assay; those are over-represented in the sample as a whole.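 96-well plates, one dose, 48 hours. Percent growth reported; active if below 10.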 Unmarked numbers belong to inactive results.
What follows are compounds tested on MDA-MB-468 breast (assay: NCI-60 one-dose screen, 48 h (100 = growth as untreated, 0 = no growth, -100 = all killed)). Details: 10 µM unless noted.

SMILES | growth
c1ccc(-c2nc3sc(-c4ccccc4)cn3n2)cc1 | 85.2%
Cc1ccc(/C=C(/C#N)n2nnc3ncccc32)cc1 | 24.4%
CS(=O)(=O)c1ccc(/C(=N/NC(N)=S)c2ccc(F)cc2)cc1 | 88.2%
COc1cc(Cn2c(SCC(=O)Nc3ccc(Cl)cc3)nc3ccccc3c2=O)cc(OC)c1OC | 47.1%
O=C(CCCCCCSc1nc(-c2ccccc2)cc(-c2ccccc2)n1)NO | 43.2%
C=C(C)[C@@H]1CC[C@]2(C(=O)N3CCN(C)CC3)CC[C@]3(C)[C@H](CC[C@@H]4[C@@]5(C)CC[C@H](OC(=O)c6ccccc6C(=O)O)C(C)(C)[C@@H]5CC[C@]43C)[C@@H]12 | 107%
COc1ccccc1C(C)=O | 108% and 111%
COc1cccc(/C=C2\CCc3ccccc3C2=O)c1 | 63.9%
O=C1CC(c2nc3ccccc3s2)CN1C1CCCCC1 (stereo not given) | 104%
CN1CCN(Cc2ccc(NC(=O)c3cncc(C#Cc4cnc(N)nc4)c3)cc2C(F)(F)F)CC1 | 36%
C=COC(=O)CCCCCCCCC | 100%
CC(=O)c1cccc(NS(=O)(=O)c2ccc(C)cc2)c1 | 77.3%
COc1ccc2[nH]c(O)c(C(=Nc3ccc(N(C)C(=O)CN4CCN(C)CC4)cc3)c3ccccc3)c2c1 | 58.1%
Cc1ccc(S(=O)(=O)/C(=C\c2ccc(Cl)cc2)C(=O)c2ccccc2)cc1 | 105%
O=[N+]([O-])c1cc(CCl)ccc1OCCBr | 92.4%
